# Test results from PubChem BioAssay (NCATS).
# Inconclusive results are not listed. Where a call stands in place of a potency, no number is given. Calls of active or inactive are those of the source. Unless noted, the call rests on the fitted dose curve.
# Columns and labels:
# [1] = qHTS for Inhibitors of the Functional Ribonucleoprotein Complex (vRNP) of Lassa (LASV) Arenavirus: LASV Primary Screen - GLuc reporter signal (AID 1347082; calls by dose curve; tested in HEK293 reporter line; further: nearly all actives have a fitted effect of over 60% in size)
# [2] = qHTS for Inhibitors of the Functional Ribonucleoprotein Complex (vRNP) of Lassa (LASV) Arenavirus: Viability assay - alamar blue signal for LASV Primary Screen (AID 1347083; calls by dose curve; tested in HEK293 reporter line; further: nearly all actives have a fitted effect of over 80% in size)
# [3] = qHTS for Inhibitors of the Functional Ribonucleoprotein Complex (vRNP) of Lymphocytic Choriomeningitis Arenaviruses (LCMV): Viability assay - alamar blue signal for LCMV Primary Screen (AID 1347085; calls by dose curve; tested in HEK293 reporter line; further: nearly all actives have a fitted effect of over 80% in size)
# [4] = biological target: Nucleoprotein (Lymphocytic choriomeningitis virus (strain Armstrong)) (UniProt P09992); experiment: qHTS for Inhibitors of the Functional Ribonucleoprotein Complex (vRNP) of Lymphocytic Choriomeningitis Arenaviruses (LCMV): LCMV Primary Screen - GLuc reporter signal (AID 1347086); further: nearly all actives have a fitted effect of over 70% in size
# Nucleoprotein (Lymphocytic choriomeningitis virus (strain Armstrong)), sequence (P09992 whole entry, looked up): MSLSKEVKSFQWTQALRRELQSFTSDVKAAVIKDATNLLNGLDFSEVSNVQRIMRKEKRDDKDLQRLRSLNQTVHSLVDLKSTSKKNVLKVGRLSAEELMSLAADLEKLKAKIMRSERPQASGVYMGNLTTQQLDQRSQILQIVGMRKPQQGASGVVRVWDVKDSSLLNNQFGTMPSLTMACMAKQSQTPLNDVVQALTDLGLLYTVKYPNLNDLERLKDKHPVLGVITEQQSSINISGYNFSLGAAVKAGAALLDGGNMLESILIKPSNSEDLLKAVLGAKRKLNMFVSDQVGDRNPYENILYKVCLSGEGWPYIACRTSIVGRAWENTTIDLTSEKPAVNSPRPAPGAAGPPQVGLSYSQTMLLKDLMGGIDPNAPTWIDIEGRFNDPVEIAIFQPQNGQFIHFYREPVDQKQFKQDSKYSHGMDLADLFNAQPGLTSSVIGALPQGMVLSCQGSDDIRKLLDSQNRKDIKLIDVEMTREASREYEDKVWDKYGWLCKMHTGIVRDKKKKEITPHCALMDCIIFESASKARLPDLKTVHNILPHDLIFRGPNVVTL
# Potency means the concentration at half of the fitted maximal effect.
Structure (SMILES),Potency [1],Potency [2],Potency [3],Potency [4]
NC(=O)c1ccc(N(C(N)=O)c2c(F)cccc2F)nc1-c1ccc(F)cc1F,inactive,34.3 µM (active),17.2 µM (active),
C[C@]12CC[C@H](O)CC1=CC[C@@H]1[C@H]2CC[C@]2(C)C(c3cccnc3)=CC[C@H]12,inactive,inactive,inactive,inactive
COc1cc(Oc2ccnc3cc(OC)c(OC)cc23)ccc1NC(=O)NC(C)c1nccs1 (stereo not given),inactive,inactive,inactive,inactive
COc1ccc(C2=N[C@H](c3ccc(Cl)cc3)[C@H](c3ccc(Cl)cc3)N2C(=O)N2CCNC(=O)C2)c(OC(C)C)c1,inactive,inactive,inactive,inactive
OCc1c[nH]c2ccccc12,inactive,inactive,inactive,inactive
CC(C)(C)c1cnc(CSc2cnc(NC(=O)C3CCNCC3)s2)o1,6.11 µM (active),0.968 µM (active),0.968 µM (active),
CN1C(=O)C(Cc2c[nH]c3ccccc23)NC1=S (stereo not given),inactive,inactive,inactive,inactive
c1ccc(-c2nn3c(c2-c2ccnc4cc(OCCN5CCOCC5)ccc24)CCC3)nc1,inactive,inactive,inactive,inactive
COc1cc2c(cc1OC)CC(=O)N(CCCN(C)C[C@H]1Cc3cc(OC)c(OC)cc31)CC2,inactive,inactive,inactive,
COc1ccc(-c2ccc3c(N4CCOCC4)nc(N4C[C@@H](C)O[C@@H](C)C4)nc3n2)cc1CO,0.344 µM (active),0.243 µM (active),1.09 µM (active),
COc1cc(OC2CCN(C)CC2)ccc1Nc1ncc2c(n1)n(C1CCCC1)c(=O)n2C,inactive,24.3 µM (active),17.2 µM (active),
CCN(CC)CCn1c(=O)c(Cc2ccc(OC)cc2)nc2ccccc21,inactive,inactive,inactive,inactive
CCC(C(=O)O)c1ccc(N2Cc3ccccc3C2=O)cc1 (stereo not given),inactive,inactive,inactive,inactive
C[C@@]12O[C@@H](C[C@]1(O)CO)n1c3ccccc3c3c4c(c5c6ccccc6n2c5c31)CNC4=O,9.68 µM (active),0.432 µM (active),21.7 µM (active),
O=C(Nc1cc(Cl)cc2c1[nH]c1cnccc12)c1cccnc1,24.3 µM (active),21.7 µM (active),24.3 µM (active),
Nc1ccc(-c2ccc3ncc4ccc(=O)n(-c5cccc(C(F)(F)F)c5)c4c3c2)cn1,0.0024 µM (active),0.0027 µM (active),0.0054 µM (active),0.0054 µM (active)
Nc1nc2ccc([N+](=O)[O-])cc2s1,inactive,inactive,inactive,
CN1CC[C@@H](c2c(O)cc(O)c3c(=O)cc(-c4ccccc4Cl)oc23)[C@@H](O)C1,0.544 µM (active),0.137 µM (active),0.217 µM (active),0.344 µM (active)
CCCn1c(=O)c2[nH]c(C34CC5CC3C[C@@H](C5)C4)nc2n(CCC)c1=O,inactive,inactive,inactive,inactive
O=C(O)c1ccc2c(c1)nc(Nc1cccc(Cl)c1)c1ccncc12,inactive,inactive,inactive,inactive
COc1nc(-c2ccc3c(c2)OCO3)n(-c2ccc(NC(=O)CSc3ccccc3)cc2)n1,inactive,inactive,inactive,inactive
Cc1cc(SCc2sc(-c3ccc(C(F)(F)F)cc3)nc2C)ccc1OCC(=O)O,inactive,inactive,inactive,inactive

Structure (SMILES),Potency [1],Potency [2],Potency [3],Potency [4]
CCC(=O)N[C@H]1CC[C@H](C(=O)N(C)c2ccc(-c3nc4ccccc4o3)cc2)C1,9.68 µM (active),3.43 µM (active),2.17 µM (active),3.43 µM (active)
CC1(C)CCC(c2ccc(Cl)cc2)=C(CN2CCN(c3ccc(C(=O)NS(=O)(=O)c4ccc(N[C@H](CCN5CCOCC5)CSc5ccccc5)c(S(=O)(=O)C(F)(F)F)c4)cc3)CC2)C1,inactive,inactive,inactive,inactive
Brc1ccccc1-c1ccccc1,inactive,inactive,inactive,inactive
O=C(Nc1cccc(C2=NCCN2)c1)Nc1cccc(C2=NCCN2)c1,inactive,inactive,inactive,inactive
Cc1c(C(=O)Nc2ccc(N3C[C@@H](C)O[C@@H](C)C3)nc2)cccc1-c1ccc(OC(F)(F)F)cc1,inactive,inactive,inactive,inactive
Cc1ccc(C(N)=O)cc1Nc1nccc(-c2cn(C(C)C)c3cnccc23)n1,24.3 µM (active),15.3 µM (active),21.7 µM (active),
C1=CCOCc2cc(ccc2OCCN2CCCC2)Nc2nccc(n2)-c2cccc(c2)OCC1,12.2 µM (active),7.69 µM (active),24.3 µM (active),
CC(NCc1ccc2c(c1)nc(NC(=O)c1ccc(-c3cn[nH]c3)s1)n2CC(C)(C)O)C(C)(C)C (stereo not given),1.93 µM (active),0.485 µM (active),1.72 µM (active),
CNC(=O)c1cc(Oc2ccc(NC(=O)Nc3cc(C(C)(C)C)nn3-c3ccc4ncccc4c3)c(F)c2)ccn1,7.69 µM (active),19.3 µM (active),24.3 µM (active),
CC(=O)OCCN1C(=O)c2c(C)nc3ccc(S(=O)(=O)N4CCOCC4)cc3c2C1=O,inactive,inactive,inactive,
C=CCNC(N)=S,inactive,inactive,inactive,inactive
O=C(Nc1cccnc1)N1CCC(Cc2cccc(Oc3ccc(C(F)(F)F)cn3)c2)CC1,21.7 µM (active),15.3 µM (active),,
CCc1cc(Nc2nccc(-c3c(-c4ccc(OC)c(C(=O)Nc5c(F)cccc5F)c4)nc4ccccn34)n2)c(OC)cc1N1CCC(N2CCN(S(C)(=O)=O)CC2)CC1,inactive,inactive,21.7 µM (active),
O=C(O)Cc1ccccc1Oc1ccc(Cl)cc1Cl,inactive,inactive,inactive,inactive
O=C(NCCS(=O)(=O)c1ccc(C(F)(F)F)cn1)c1ccc(Cl)cc1,inactive,inactive,inactive,inactive
O=C(O)CC(O)C(=O)O (stereo not given),inactive,inactive,inactive,inactive
CN(C(=O)C(Cl)Cl)c1ccc(OC(=O)c2ccco2)cc1,inactive,inactive,inactive,inactive
COc1cc(Nc2ncc3c(n2)-c2ccc(Cl)cc2C(c2c(F)cccc2OC)=NC3)ccc1C(=O)O,inactive,inactive,inactive,inactive
CN(C)c1ccc(N=NS(=O)(=O)O)cc1,inactive,inactive,inactive,inactive
CCCCCCCCCCC(CO)CCCCCCCC (stereo not given),inactive,inactive,inactive,inactive
CC[N+](C)(CC)CCOC(=O)C(O)(c1ccccc1)C1CCCCC1 (stereo not given),inactive,inactive,inactive,inactive
COc1ccc(-c2ccc3c(N4CCOC[C@H]4C)nc(N4CCOC[C@H]4C)nc3n2)cc1CO,0.0097 µM (active),0.0153 µM (active),0.0306 µM (active),0.0306 µM (active)

Structure (SMILES),Potency [1],Potency [2],Potency [3],Potency [4]
CCC(C)(Oc1ccc(C2(c3ccc(OC(C)(CC)C(=O)O)cc3)CCCCC2)cc1)C(=O)O (stereo not given),inactive,inactive,inactive,inactive
O=C(C=Cc1ccc(/C=C/C(=O)Nc2ccc(C3=NCCN3)cc2)cc1)Nc1ccc(C2=NCCN2)cc1,inactive,inactive,inactive,inactive
CC1=C(C/C=C(\C)CCC[C@H](C)CCC[C@H](C)CCCC(C)C)C(=O)c2ccccc2C1=O,inactive,inactive,inactive,inactive
CC(C)(C)c1cc(C(C)(C)C)c(NC(=O)c2c[nH]c3ccccc3c2=O)cc1O,inactive,inactive,inactive,inactive
Cc1cc(C=c2sc3nc4ccccc4n3c2=O)c(C)n1-c1ccccc1,inactive,inactive,inactive,inactive
Cc1cccc(C)c1NC(=O)c1ccccc1C(=O)O,inactive,inactive,inactive,inactive
Cc1cc(Nc2nc(N[C@@H](C)c3ncc(F)cn3)ncc2Cl)n[nH]1,inactive,inactive,inactive,inactive
CC(=O)N[C@@H](Cc1ccc(O)cc1)C(=O)O,inactive,inactive,inactive,inactive
Cc1cc(-c2ccccc2)nnc1NCCN1CCOCC1,inactive,inactive,inactive,inactive
S=c1[nH]c2ccccc2s1,inactive,inactive,inactive,inactive
CCN(CC)CCc1nc(-c2ccccc2)no1,inactive,inactive,inactive,inactive
CCN1CCN(Cc2ccc(-c3cc4c(N[C@H](C)c5ccccc5)ncnc4[nH]3)cc2)CC1,inactive,0.0077 µM (active),inactive,inactive
COc1cc2c(Oc3ccc(-c4cnc(Nc5ccc(F)cc5)n(C)c4=O)cc3F)ccnc2cc1OCCCN1CCOCC1,21.7 µM (active),15.3 µM (active),21.7 µM (active),24.3 µM (active)
CCCCc1ccc(NS(=O)(=O)c2ccc(C)c(C(=O)N3CCN(c4cccc(C)c4C)CC3)c2)cc1,inactive,inactive,inactive,inactive
COc1cc(N2CCC(N3CCN(C)CC3)CC2)ccc1Nc1ncc(Cl)c(Nc2ccccc2S(=O)(=O)C(C)C)n1,inactive,inactive,inactive,inactive
CN1C(=O)CC[C@H]1c1cccnc1,inactive,inactive,inactive,inactive
NC(CO)C(=O)NNCc1ccc(O)c(O)c1O (stereo not given),inactive,inactive,inactive,inactive
C=C1C(=CC=C2CCCC3(C)[C@@H]([C@H](C)C=CC=CC(O)(CC)CC)CC[C@@H]23)C[C@@H](O)C[C@@H]1O (stereo not given in full),inactive,inactive,inactive,inactive
O=C(O)[C@H](Cc1c[nH]c2ccccc12)N1C(=O)c2ccccc2C1=O,inactive,inactive,inactive,inactive
CC(C)c1ccccc1Cc1cc(C(=O)Nc2ccc(S(=O)(=O)c3ccccc3C(C)(C)C)cc2)c(O)c(O)c1O,21.7 µM (active),19.3 µM (active),24.3 µM (active),24.3 µM (active)
